Assay results: PubChem BioAssay AID651965 (National Center for Advancing Translational Sciences (NCATS), 2013)
In all, about 340,000 compounds went through this assay and about 6,400 (1.9%) were called active. Another 4% or so got no clear call; they are omitted. Only a selection was taken, and actives are over-represented in it overall. Values without a mark were called inactive. Calls follow the shape of the dose curve; as a rule, active = well fitted falling curve with a large enough effect; inconclusive = small, poorly fitted or top-dose-only effect; inactive = no such curve, though single readings can be large or run the other way.

The molecules below were run against ATP-dependent Clp protease proteolytic subunit (Bacillus subtilis (strain 168)) (UniProt P80244) (assay: qHTS Assay for Activators of ClpP). Settings: purified B. subtilis ClpP, FRET peptide cleavage, 20 min; series mostly up to 57.5 µM; activity change, negative = active: at the top concentration.
Excerpt: The Clp protease proteolytic subunit (ClpP) is the core unit of the Clp complex belonging to the peptidase family S14 that hydrolyzes protein into small peptides in the presence of ATP and magnesium. It is ubiquitously expressed and is the major protease in bacteria. […] Unlike common antibiotics that simply interfere with the essential enzyme activity, ADEP binding activates the ClpP core in the absence of the regulatory Clp-ATPases leading to uncontrolled proteolysis and eventually cell death. Activators binding to the docking site on ClpP can also block formation of the ClpXP and ClpA/C-P holoenzyme complexes interfering with the normal biological functions of ClpP and thus have the potential to become new anti-microbials.
To identify activators of ClpP, a FRET based quenching reversal assay was developed using a purified B. subtilis ClpP and a decapeptide substrate (FRET-FV). The FRET-FV is tagged with a fluorescent molecule amino benzoic acid (donor) at the N-terminus and a nitrotyrosine quencher (acceptor) at the C-terminus. FRET-FV cleaves upon activation of ClpP with ADEP treatement and reverses the quenching effect of the nitrotyrosine causing an increase in fluorescence emission signal at 430nm. This assay was used to screen the Molecular Libraries Small Molecule Repository (MLSMR).
NIH Molecular Libraries Probe Production Centers Network [MLPCN]
NIH Chemical Genomics Center [NCGC]
Assay Submitter (PI): Michael Maurizi, National Cancer Institute
Two and a half microL/well of purified enzyme solution (final concentrations 10 microg/mL B. subtilis ClpP in 100 mM Tris/HCl pH8, 100 mM KCl, 0.05% low protease BSA, 2.5% glycerol, 0.01% Tween-20 buffer) was dispensed into 1536-well assay plates (Greiner, black solid, medium-binding plates) with Aurora Discovery BioRAPTR Flying Reagent Dispenser (FRD, Beckton-Dickenson). Compound solution (23 nL) was transferred to the assay plate using Kalypsys pin tool equipped with a 1536-pin tool. […] FRET signals at time 0 and after 20 min room temperature incubation were obtained using the PerkinElmer Envision plate reader with 320nm excitation and 430nm emission filters. Delta FRET value (Time 20 - Time 0) was calculated and normalized to the delta FRET value of positive control ADEP (5.8 microM final concentration) and negative control DMSO and no enzyme wells.
Also: the source files actives as falling curves though it sought activators and does not explain the sign; nearly all actives have a fitted effect of over 65% in size.
Potency is read from the fitted curve at half-maximal effect.

Sequence of ATP-dependent Clp protease proteolytic subunit (Bacillus subtilis (strain 168)) (P80244 whole entry, looked up): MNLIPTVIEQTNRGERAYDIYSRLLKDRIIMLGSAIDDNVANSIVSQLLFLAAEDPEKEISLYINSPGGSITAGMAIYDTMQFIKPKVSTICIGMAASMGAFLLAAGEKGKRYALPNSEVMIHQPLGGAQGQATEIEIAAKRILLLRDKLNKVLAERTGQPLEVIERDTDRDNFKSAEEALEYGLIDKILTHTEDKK

Compound | Potency | activity change, negative = active [%]
Cc1cccc(CN2CCN(C3CN(Cc4ccccc4)S(=O)(=O)C3)CC2)c1 (stereo not drawn) | – | 1.14
Cc1occc1C(=O)Nc1nnc(-c2ccncc2)s1 | 31.6 µM (active) | –
Cc1cccc(CSc2nc3ccncc3n2Cc2ccc(C(=O)O)cc2)c1 | – | -15.8
COc1cc(F)ccc1-c1cc(C(=O)NCC2CCCCC2)[nH]n1 | – | -1.75
O=C(NC(c1ccc(-c2ccccc2)cc1)c1cnccn1)C1CCN(CCOc2ccc(Cl)cc2Cl)CC1 (stereo not drawn) | – | -2.84
Cc1ccc2oc(=O)ccc2c1 | – | -7.73
Cc1ccc(-n2ncc3c(N4CCC(C(N)=O)CC4)ncnc32)cc1 | – | 4.6
CN1C[C@@H](CO)O[C@@H](n2cnc3c(N4CCN(CCO)CC4)ncnc32)C1 | – | -1.83
COc1ccc(C(C(=O)NCc2ccccc2)n2c(=O)c(-c3ccccc3)nc3ccccc32)cc1 (stereo not drawn) | 28.2 µM (active) | –
O=[N+]([O-])c1ccc(CN2CC(N3CC=CC3)CS2(=O)=O)cc1 (stereo not drawn) | – | 1.65
CC(C)C[C@@H](COCc1ccc(Cl)cc1)N1CCN(C(=O)c2ccc(Cl)cc2Cl)CCC1=O | – | -4.04
CC(CN1CCOCC1)OC(=O)c1ccc(Cl)cc1Cl (stereo not drawn) | – | 1.92
O[C@H]1C[C@H](c2ccc(Cl)cc2)N(Cc2cccs2)C[C@@H]1n1cc(C2CC2)nn1 | – | -2.04
Cc1ccc(C2=N/C(=C\c3ccc(OS(=O)(=O)c4ccc(C)cc4)cc3)C(=O)O2)cc1 | – | -15.4
O=C(Nc1ccc(Cl)cc1)c1csc([C@@H]2O[C@H](CO)[C@H](O)[C@H](O)[C@H]2O)n1 | – | 2.06
Cc1cc(C)c2cc(C#N)c(N3CCNCC3)nc2c1 | – | -26
CC1=C(C(=O)N(C(C)C)C(C)C)CC(CC(=O)NCC2CCCCC2)C(=O)N1Cc1ccccc1 (stereo not drawn) | – | 1.72
COc1ccccc1CNC(=O)c1cc(-c2cc(F)ccc2OC)n[nH]1 | – | -5.92
Cc1ccc(C(=O)/C=C/c2c(C)nn(-c3ccccc3)c2Cl)cc1 | 6.31 µM (active) | –
CCOC(=O)[C@]12CCCC=C1N(CCC1=CCCCC1)C(=O)[C@H](CC(=O)N1CCCCC1)C2 | – | 0.0448
COc1ccc(C(=O)N2CCCCC2c2cc(C(=O)Nc3ccccc3)no2)cc1 (stereo not drawn) | – | -1.69
O=C1NC[C@H](Cc2ccc(O)cc2)N(C[C@H]2CCCN2C[C@H](Cc2ccccc2)N2C[C@H](Cc3ccccc3)N(CCc3ccccc3)C(=O)C2=O)C1=O | – | -3.18
CCSc1nc(-c2ccc(OC)cc2)cc(-c2ccc(OC)cc2)c1C#N | 22.4 µM (active) | –
COc1ccc(CCNC(=O)CSc2nc(-c3ccc(OC)c(OC)c3)ccc2C#N)cc1 | 17.8 µM (active) | –
O=C(CCC1CCCN(C(=O)Cc2ccc(F)cc2)C1)N1CCN(c2ccccn2)CC1 (stereo not drawn) | – | -1.11
O=C(c1cc(-c2ccco2)nc2ccccc12)N(Cc1nnc(-c2ccc(Cl)cc2)o1)C1CC1 | 28.2 µM (active) | –

Compound | Potency | activity change, negative = active [%]
CC(C)CCN(C(=O)Nc1ccc(Cl)c(Cl)c1)C(C)c1cccs1 (stereo not drawn) | – | -0.0691
CCc1nc2c(OCCOc3ccccc3)cccn2c1N(C=O)Cc1ccc(OC)cc1 | – | -3.9
FC(F)(F)c1cccc(-c2nc3ccccc3n2C(c2ccccc2)c2nc3ccccc3[nH]2)c1 (stereo not drawn) | – | 4.78
CC(Oc1ccccc1[N+](=O)[O-])C(=O)N/N=C/c1ccoc1 (stereo not drawn) | – | -3.01
CCC(C(=O)NCc1ccccc1)n1c(Cc2cc(F)cc(F)c2)nc2ccccc21 (stereo not drawn) | – | -1.02
Cc1ccc(-n2ncc(C(=O)NC3CC3)c2C2CCN(C(=O)OC(C)(C)C)CC2)c(C)c1 | – | 1.33
OCCC#Cc1ccc(N2C(c3ccsc3)=Cc3ccc(F)cc3C2c2c[nH]c3ccccc23)cc1 (stereo not drawn) | – | 2.41
Cc1cc(C)n2c(NCc3ccccc3)c(CC(C)C)nc2n1 | – | -1.15
CCc1c(C)nc2cc(C)[nH]n2c1=O | 22.4 µM (active) | –
Clc1ccc(Cc2nnc(-c3cccs3)o2)cc1 | – | -4.92
CC(C)(C)C1CCC(=NNC(=O)c2ccc(Br)o2)CC1 (stereo not drawn) | – | -0.0122
CCCCN(C(=O)c1ccc(C)o1)c1c(N)n(CCCC)c(=O)[nH]c1=O | – | 0.476
O=C(c1cc(C(=O)N2CCN(c3ccc(F)cc3)CC2)cc([N+](=O)[O-])c1)N1CCN(c2ccc(F)cc2)CC1 | – | -2.08
CC1(C(=O)Nc2cccc3cccnc23)CCN1C(=O)CCC1CCCC1 (stereo not drawn) | – | -4.78
Cc1nnc(SCC(=O)N2c3ccccc3C(C)(c3ccc(Cl)cc3)CC2(C)C)s1 (stereo not drawn) | 31.6 µM (active) | –
CC(C)(C)OC(=O)c1c(N)n(CCCN2CCCC2=O)c2nc3ccccc3nc12 | – | 38.4
O=C(O)CCC(=O)N(Cc1ccccc1)Cc1ccccc1 | – | 1.29
COc1ccc(-n2nnnc2CNC(=O)c2ccc3ccccc3c2)cc1 | – | -16
COc1ccc(-c2cn3c(n2)sc2cc(C(=O)Nc4ccc(F)cc4)ccc23)cc1 | – | -23.9
CN(C(=O)CSc1nncc2ccccc12)C1CCCCC1 | – | -1.88
COc1ccc(CCn2c3c(c(=O)[nH]c2=S)CN(C(C)C)CN3)cc1OC | – | -4.95
CCOc1ccc2[nH]c(=O)c(CN(CCCO)C(C)=O)cc2c1 | 28.2 µM (active) | –
CCCCc1c(-c2ccc(Br)cc2)ncn1CCc1ccccc1OC | – | 1.63
CCN1CCCC1CNc1ncnc2c1[nH]c1ccc(F)cc12 (stereo not drawn) | 28.2 µM (active) | –
O=C(NCc1ccccn1)c1cc2ccccc2oc1=O | 31.6 µM (active) | –
COc1ccc(CCNC(=O)c2cc3cccc4c3n2CC(C)S4)c(OC)c1OC (stereo not drawn) | 31.6 µM (active) | –

Compound | Potency | activity change, negative = active [%]
c1ccc(-c2[nH]ncc2-c2nc3ccccc3[nH]2)cc1 | 25.1 µM (active) | –
O=C(NCCCO)c1nn(-c2ccc(Cl)cc2)nc1CO | 14.1 µM (active) | –
Nc1nnc(SCC(=O)Nc2ccc3nc(SCC(=O)Nc4ccccc4)sc3c2)s1 | – | 0.518
Cc1ccccc1OCC(=O)Nc1ccc(S(=O)(=O)N2CCOCC2)cc1 | – | -1.93
CC(=O)Nc1cnc(-c2ccc(O)cc2C)cn1 | – | -2.26
CCOCCCNC(=O)c1cn(CC(C)C)c(=O)c2c1c1ccccc1n2C | 39.8 µM (active) | –
O=C1[C@H]2[C@@H](c3ccc(C(F)(F)F)cc3)N[C@]3(CCCN(Cc4ccc(Cl)cc4)C3=O)[C@H]2C(=O)N1Cc1ccccc1 | – | 1.88
O=C(COC(=O)c1ccc(F)cc1)Nc1ccc2c(c1)OCO2 | – | -1.94
O=C(CC[C@H]1O[C@@H](n2ccc(=O)[nH]c2=O)[C@H](O)[C@@H]1O)N[C@H](Cc1ccccc1)C(=O)NCc1ccco1 | – | -1.61
CCN1CCN(C(=O)Cn2nc(C)n3c(cc4c(OC)cccc43)c2=O)CC1 | – | 3.98
C[C@@H]1CN([C@@H](C)CO)C(=O)c2c(c3ccccc3n2C)-c2ccccc2CO[C@H]1CN(C)C(=O)C1CC1 | – | -28.9
Cc1ccc(Nc2ccc(C(N)=O)cc2[N+](=O)[O-])cc1 | 12.6 µM (active) | –
CCn1c2ccccc2c2cc(NC(=O)COC(=O)c3ccccc3Br)ccc21 | – | -3.15
COc1ccc(/C=N/NC(=O)c2ccc(Cl)cc2)cc1COC(C)=O | 25.1 µM (active) | –
Cc1cc(C(F)(F)F)nn1-c1nc(-c2ccco2)cc(C(F)(F)F)n1 | 35.5 µM (active) | –
Cc1ccc([C@H]2C[C@H](O)[C@@H](n3cc(COC(=O)c4ccccc4)nn3)CN2CC2CCCCC2)cc1 | – | -2.3
C[N+](C)(CCCCCC[N+](C)(C)CCCN1C(=O)c2cccc3cccc(c23)C1=O)CCCN1C(=O)c2cccc3cccc(c23)C1=O | – | 4.06
CCOC(=O)C1(C)CCCN(C(=O)c2cccc(Cl)c2)C1 (stereo not drawn) | – | 2.42
CCc1nc2c(OCc3ccc(Cl)cc3Cl)cccn2c1N(C)C(=O)C(C)C | – | 1.42
CCOc1ccc2nc(N3CCCN(C(=O)Nc4ccccc4C)CC3)c(C#N)cc2c1 | – | -2.23
Cc1nc(N=C(N)N)nc2c(C)cccc12 | – | 0.0945
CS(=O)(=O)/C(C#N)=C/c1cccn1S(=O)(=O)c1ccc([N+](=O)[O-])cc1 | – | -2.66
O=C1c2ccccc2C(=O)N1c1ccccc1S(=O)C(F)(F)F (stereo not drawn) | – | -3.11
NC(=O)C1CCN(C(=O)COc2ccc3c4c(c(=O)oc3c2)CCC4)CC1 | – | 4.67
CCOc1ccc(Cl)cc1-c1cc(C(=O)NCc2cccs2)[nH]n1 | – | 0.129
CC1=C(C)CC2C(=O)N(c3cccc4ccccc34)C(=O)C2C1 (stereo not drawn) | – | -0.206

Compound | Potency | activity change, negative = active [%]
O=C(/C=C/c1ccc(Cl)cc1)Nc1ccc(S(=O)(=O)Nc2ncccn2)cc1 | – | 1.87
CCCCOc1ccc(C(=O)NO)cc1 | – | 1.01
CCOC(=O)C1=C(N)N(c2ccc(C)cc2)C2=C(C(=O)CCC2)C1c1cccs1 (stereo not drawn) | – | -0.469
O=C(NCc1cccnc1)c1ccc2nc([C@@H]3O[C@H](CO)[C@H](O)[C@H](O)[C@H]3O)[nH]c2c1 | – | -4.1
CN(C)c1ccc(/C=C/C=C/c2ccnc3ccccc23)cc1 | – | 1.11
Cc1cc(=O)oc2cc(NC(=O)C(C)Oc3ccccc3)ccc12 (stereo not drawn) | 28.2 µM (active) | –
CCN(CC(=O)Nc1ccccc1OC)C(=O)Cn1cnc2ccccc2c1=O | – | 0.736
CC(C)(C)c1nc2ccccc2c(=O)n1N1C(=O)c2ccccc2C1=O | – | -0.149
Cc1ccc(Cc2c(-c3ccco3)nc3ccc(Cl)cn23)cc1 | – | -11.6
COc1ccc(C2CC(c3cccs3)=NN2C(=O)COC(=O)c2cc3ccccc3cc2O)cc1OC (stereo not drawn) | – | -1.29
CCN(CCCNC(=O)c1cc2cc3cc(OC)ccc3nc2s1)c1ccccc1 | – | -0.725
COc1ccc(NC(=O)CCCOc2ccc(C(C)=O)cc2)cc1S(=O)(=O)N1CCCCC1 | – | 1.57
CC(C)(C)C(=O)Nc1cccc(-c2ccc[nH]2)n1 | 12.6 µM (active) | –
CC1(C(=O)NCc2ccc(F)c(F)c2)Cc2c(-c3ccc4c(c3)OCO4)ccnc2O1 (stereo not drawn) | – | 5.31
CN[C@H]1C[C@H]2c3cc(Oc4ccccc4C)ccc3CCN2C(=O)[C@H]1[C@H](C)O | – | -4.92
O=C(COc1ncnc2ccccc12)NC(=O)NCc1ccccc1 | – | -0.394
Cc1ccc(-c2ccc(CCC(=O)O)n2-c2ccc(C(N)=O)cc2)cc1 | – | -3.92
COc1ccc(C(=O)N2CCC(C(=O)Nc3ccc(C)cc3)CC2)cc1 | – | 0.262
NS(=O)(=O)c1ccc(NC(=O)COC(=O)C2(c3ccc(F)cc3)CCCC2)cc1 | 28.2 µM (active) | –
O=C(COc1coc(CN2CCN(c3ccccc3)CC2)cc1=O)N1CCc2ccccc21 | 28.2 µM (active) | –
COCC(C)NC(=O)c1ccc(-n2nc(C(F)(F)F)cc2-c2cccs2)cc1 (stereo not drawn) | – | -3.54
CC1(C(=O)NCc2ccccc2)CSCC(=O)N1CCCn1ccnc1 (stereo not drawn) | – | -0.215
COc1ccc(C(c2nnnn2C2CCCC2)N2CCN(C/C=C/c3ccccc3)CC2)cc1 (stereo not drawn) | – | -3.35
COc1cc(/C=C/C(=O)O)cc(S(=O)(=O)Nc2ccccc2SC)c1OC | – | -0.984
CCCC(=O)Nc1cc2nn(-c3ccccc3)nc2cc1C | – | 2.89
